An excerpt weighted towards active compounds, which were near 4% of everything screened.
Peg3 promoter = Peg3 promoter-driven luciferase inhibitors, primary screen, cell-based, HeLa, luciferase luminescence | HeLa PEG-Prom luciferase reporter, overnight | inhibition, % at 20 µM | 360,000 compounds, 1.7% hits;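 active means inhibition of at least 50% at 20 µM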
KKLEB tox = cytotoxicity in KKLEB CF airway cells, primary screen, cytotoxicity control for CF NF-kB inhibitor project, cell-based, uHTS, fluorescence assay plates; activity change (cytotoxicity), % at 5 µM; AID 602141, 2011; KKLEB CF airway cells viability, ATPlite luminescence, overnight; active compounds read low; cells stimulated with P. aeruginosa culture filtrate; 360,000 compounds, 0.36% hits;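 active means corrected activity change at or below -50% at 5 µM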
CF NFkB inh = inhibitors of PAF-induced NF-kB signaling, primary screen, cell-based, GFP fluorescence, uHTS; inhibition, % at 5 µM; 360,000 compounds, 0.86% hits; AID 588850, 2011; KKLEB NF-kB-GFP reporter, GFP fluorescence overnight;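 active means at least 50% inhibition at 5 µM, scaled per plate between neutral and stimulator controls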;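 further: PAF is a Pseudomonas aeruginosa culture filtrate used as stimulus; plate controls were PAF-stimulated DMSO wells for no effect and unstimulated DMSO wells for full effect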
TROY NFkB inh = inhibitors of TROY-driven NF-kB signaling, primary screen, Q293 LMP1-TROYcd cells, NF-kB luciferase, uHTS; Q293 LMP1-TROYcd NF-kB luciferase reporter, 4 h; inhibition, % at 10 µM; 360,000 compounds, 0.98% hits;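 active means compounds whose plate-normalised and pattern-corrected inhibition of the luciferase reporter signal at the single screening dose is 50% or more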
HIF-2a block = HIF-2a reporter inhibitors, primary screen, luminescence, 786-0 RCC cells | inhibition, % at 18.8 µM | 786-0 RCC cells HIF-2a reporter, luciferase luminescence, overnight | 360,000 compounds, 0.72% hits | AID 624352, 2012;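 active means inhibition of the luminescence signal of 40% or more relative to plate controls, in a single-dose primary screen at 18.75 µM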
TWEAK Fn14 block = inhibitors of TWEAK-Fn14 signaling, primary screen, luciferase reporter cells, uHTS | TWEAK-stimulated Fn14 reporter cells, luciferase luminescence, 8 h | inhibition, % at 10 µM | 360,000 compounds, 2% hits | AID 1159606, 2016; in the data active means inhibition above about 50%
The depositor's hits bear a star; . = no result given.

SMILES	Peg3 promoter	KKLEB tox	CF NFkB inh	TROY NFkB inh	HIF-2a block	TWEAK Fn14 block
COc1ccc(C=NNc2ccc(S(=O)(=O)Nc3ccccc3C(=O)O)cc2[N+](=O)[O-])c(OC)c1	-3	-20	26	59*	3	-52
CSc1ccccc1OCc1cc(C(=O)NC2CCOC(C)(C)C2)no1 (configuration not stated)	-24	32	-36	-18	-33	1
COc1ccc(C(=O)c2[nH]c(N)c(C(=O)NCCc3c[nH]c4ccccc34)c2-c2ccc(OC)c(OC)c2)cc1	.	.	.	-7	19	25
CN=C1S/C(=C\c2cc(C)n(-c3ccccc3F)c2C)C(=O)N1C	-60	-26	-18	80*	-67	82*
O=C(N/N=C/c1ccc(Cl)c([N+](=O)[O-])c1)c1cc(-c2ccccc2)nc2ccccc12	108*	-27	12	-31	-319	31
Cc1ccc(C(=O)NCCN(C)C)c(C)c1	15	3	-8	-4	-2	-16
CC(=O)c1c(C)[nH]c(C)c1C(C)=O	0	-5	4	10	-16	62*
COc1ccc(/C=C2\Oc3ccccc3C2=O)cc1	-51	-22	-25	26	-39	65*
OC1(c2cccc(C(F)(F)F)c2)CCN(c2ccc(-c3ccccc3)nn2)CC1	-119	-18	2	-32	-141	-25
CCOc1ccccc1/C=C(/NC(=O)c1ccccc1)C(=O)N(CC)CC	7	-2	6	50*	12	58*
CN1CCC(C)(C(=O)Nc2cccc3c2CCCC3)C1 (configuration not stated)	-12	0	-5	2	-7	-5
O=C1/C(=C/c2ccccc2F)SC(=S)N1CC(=O)N1CCCCC1c1cccnc1 (configuration not stated)	76*	-28	74*	17	20	-1
O=C1NC(Cc2ccc(O)cc2)c2nc3cc(Cl)ccc3c(=O)n2-c2cc3ccccc3cc21 (configuration not stated)	57*	-9	0	13	-20	41
Cn1nc(C(=O)Nc2nc(-c3ccccn3)cs2)c2ccccc2c1=O	11	-6	-4	-5	-16	-16
COC(=O)/C(=C\c1ccc([N+](=O)[O-])cc1)NC(=O)c1ccccc1	20	6	-29	-11	17	8
CCCC(=O)Nc1cnc(NC(=O)c2cccc(F)c2)cc1C	-47	2	-3	29	-70	66*
Cc1cc(C)c(S(=O)(=O)N2CCCCC2C(=O)O)c(C)c1 (configuration not stated)	12	-2	9	-1	14	-7
Cc1ccccc1N(CC(=O)NCc1ccc2c(c1)OCO2)C(=O)C1CSC(=O)C1 (configuration not stated)	6	6	-15	5	17	50*
CC(C)NC(=O)C1(C)Cc2c(-c3cccc(C(N)=O)c3)ccnc2O1 (configuration not stated)	12	-7	0	-13	6	-7
Cc1ccc(Cn2c(=O)c3ccccc3n3c(CCC(=O)O)nnc23)cc1	4	17	9	-5	13	15
Cc1nc(/C=C/c2ccccc2)[nH]c(=O)c1-c1ccccc1	-232	-7	8	-5	-215	64*
Cc1ccc(-n2cc(CNCCCn3cccn3)c(-c3cccc(C)c3)n2)cc1	85*	-27	17	-7	-32	-22
O=C(CC(=O)N/N=C/c1ccc(F)cc1)N/N=C/c1ccc(F)cc1	-5	10	-12	-6	13	7
Nc1nc(CSC(=S)N2CCN(c3ccccc3)CC2)nc(Nc2ccccc2)n1	26	7	-1	-34	20	40
Cc1c(C(=O)N(C)Cc2ccccc2)oc2ccc(S(=O)(=O)N3CCCC3)cc12	20	-21	11	7	6	8
SMILES	Peg3 promoter	KKLEB tox	CF NFkB inh	TROY NFkB inh	HIF-2a block	TWEAK Fn14 block
CC(=O)NNc1ncnc2c1cnn2-c1ccc(C)c(C)c1	-41	11	-7	54*	-70	66*
COc1cc(/C=C/C(=O)OCC(=O)NC(C)c2ccccc2)cc(OC)c1OC (configuration not stated)	3	9	2	1	-2	57*
Cc1cc(C)cc(NC(=O)CCc2nc3sc4c(c3c(=O)[nH]2)CCCC4)c1	84*	-5	-2	-4	4	16
Cc1ccc(C(=O)CN(CCCC(N)=O)S(=O)(=O)c2ccc([N+](=O)[O-])cc2)cc1	-1	12	-25	-9	-12	-3
OC(c1cc(-c2ccc(Cl)cc2)nc2ccccc12)C1CCCCN1 (configuration not stated)	109*	-12	18	-25	-20	-6
Cc1cc(NC(=O)c2ccc3c(c2)C(=O)N(Cc2cccnc2)C3=O)no1	3	-4	3	-25	3	4
Cc1ccc(F)cc1-c1cc(C(=O)NCc2cc(C(F)(F)F)cc(C(F)(F)F)c2)[nH]n1	13	2	16	53*	4	19
CCCCn1c(N)c(N(CCOC)C(=O)c2cc(-c3ccccc3)nc3ccccc23)c(=O)[nH]c1=O	12	-36	10	-7	16	-6
CC(NC(=O)CN1C(=O)NC(c2ccccc2)(c2ccccc2)C1=O)c1cccs1 (configuration not stated)	12	-3	14	12	7	15
COC(=O)[C@@]1(Cc2ccc(F)cc2)[C@H]2c3cc(C(=O)N4CCCC4)n(CCN4CCNC4=O)c3C[C@H]2CN1C(=O)c1ccccc1	.	.	.	-19	5	17
CNC(=O)C1Cc2ccccc2CN1S(=O)(=O)c1cccs1 (configuration not stated)	51*	3	-10	-1	2	17
Cc1cccc(-n2nnnc2SCC(=O)NCC2(N3CCOCC3)CCCCC2)c1C	33	-1	17	-4	2	16
Cc1ccc(C)n1-c1c(C(=O)NN)cnn1-c1ccccc1	-2	-2	11	9	17	-8

Compound activity deposited in PubChem by Sanford-Burnham Center for Chemical Genomics.
